The text below walks through data of publication PMC7862700, “An all-to-all approach to the identification of sequence-specific readers for epigenetic DNA modifications on cytosine”.

Holding throughout (assay): DAPPL (digital affinity profiling via proximity ligation, sequencing); 10 mM Tris-HCl pH 7.5, 50 mM NaCl, 1 mM DTT, 4% glycerol, room temperature, 30 min; GST-TFs on glutathione beads, 16-mer random dsDNA library, 0.1% formaldehyde crosslink after washing; high values mean tight binding
In test [1] the target is T1, FLI1 (Homo sapiens, UniProt Q01543 1-452).
T1 sequence: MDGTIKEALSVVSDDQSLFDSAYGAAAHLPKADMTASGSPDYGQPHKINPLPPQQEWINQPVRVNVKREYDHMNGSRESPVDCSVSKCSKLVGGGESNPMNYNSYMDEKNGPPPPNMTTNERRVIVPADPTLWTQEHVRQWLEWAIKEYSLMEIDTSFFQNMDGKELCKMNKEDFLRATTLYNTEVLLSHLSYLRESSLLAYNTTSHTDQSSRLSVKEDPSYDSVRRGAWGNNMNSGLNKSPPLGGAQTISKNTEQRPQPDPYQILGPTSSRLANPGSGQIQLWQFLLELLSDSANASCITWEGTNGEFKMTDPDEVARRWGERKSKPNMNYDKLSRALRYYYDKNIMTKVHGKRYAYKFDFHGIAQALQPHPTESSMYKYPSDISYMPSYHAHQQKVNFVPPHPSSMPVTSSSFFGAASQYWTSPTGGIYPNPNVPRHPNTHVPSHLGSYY
As to conditions: protein: recombinant; tags: N-terminal GST; dsDNA, one strand shown. The essentials: (§1)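 Pools were built from human transcription factors expressed in yeast as GST fusions, captured on glutathione beads and DNA-barcoded, along with a tag-only sample. Incubation with 200 nmole of a 16-mer random double-stranded DNA library lasted 30 min at room temperature in Tris/NaCl/DTT/glycerol buffer, and was followed by washing, 0.1% formaldehyde crosslinking, proximity ligation, PCR amplification and Illumina NextSeq500 sequencing. Binding signal is the quotient of each hexamer's read frequency for a factor and its frequency for the tag-only sample.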

Test [2] addresses T2, ELK1 (Homo sapiens, UniProt P19419 1-428).
T2 sequence: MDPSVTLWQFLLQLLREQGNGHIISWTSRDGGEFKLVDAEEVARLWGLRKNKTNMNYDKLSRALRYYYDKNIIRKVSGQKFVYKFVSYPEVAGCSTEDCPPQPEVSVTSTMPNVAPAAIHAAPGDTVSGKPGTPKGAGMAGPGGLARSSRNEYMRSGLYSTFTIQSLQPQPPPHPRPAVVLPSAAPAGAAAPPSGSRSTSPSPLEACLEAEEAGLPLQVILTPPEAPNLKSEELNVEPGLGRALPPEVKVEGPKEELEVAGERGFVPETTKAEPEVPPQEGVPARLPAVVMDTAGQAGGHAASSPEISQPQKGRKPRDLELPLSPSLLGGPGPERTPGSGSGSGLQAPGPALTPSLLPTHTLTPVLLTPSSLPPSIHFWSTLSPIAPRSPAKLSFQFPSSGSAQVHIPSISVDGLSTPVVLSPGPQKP
Conditions: protein: recombinant; tags: N-terminal GST; dsDNA, one strand shown. The essentials:
as §1

Test [3] addresses T3, GABPA (Homo sapiens, UniProt Q06546 1-454).
T3 sequence: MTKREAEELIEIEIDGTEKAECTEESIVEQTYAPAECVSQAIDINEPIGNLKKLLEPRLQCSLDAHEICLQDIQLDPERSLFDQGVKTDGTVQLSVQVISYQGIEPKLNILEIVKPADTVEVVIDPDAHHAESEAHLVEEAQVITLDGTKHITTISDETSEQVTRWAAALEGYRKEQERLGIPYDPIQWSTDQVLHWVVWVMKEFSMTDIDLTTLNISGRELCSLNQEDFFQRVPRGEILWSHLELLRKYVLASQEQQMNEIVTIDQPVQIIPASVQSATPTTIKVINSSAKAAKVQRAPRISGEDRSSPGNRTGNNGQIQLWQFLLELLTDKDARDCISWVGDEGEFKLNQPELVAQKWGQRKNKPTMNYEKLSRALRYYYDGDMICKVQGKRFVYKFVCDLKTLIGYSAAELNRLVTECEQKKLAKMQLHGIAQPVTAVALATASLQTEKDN
As to conditions: protein: recombinant; tags: N-terminal GST; dsDNA, one strand shown. The essentials: as §1

The target in test [4] is T4, ERG (Homo sapiens, UniProt P11308 1-479).
T4 sequence: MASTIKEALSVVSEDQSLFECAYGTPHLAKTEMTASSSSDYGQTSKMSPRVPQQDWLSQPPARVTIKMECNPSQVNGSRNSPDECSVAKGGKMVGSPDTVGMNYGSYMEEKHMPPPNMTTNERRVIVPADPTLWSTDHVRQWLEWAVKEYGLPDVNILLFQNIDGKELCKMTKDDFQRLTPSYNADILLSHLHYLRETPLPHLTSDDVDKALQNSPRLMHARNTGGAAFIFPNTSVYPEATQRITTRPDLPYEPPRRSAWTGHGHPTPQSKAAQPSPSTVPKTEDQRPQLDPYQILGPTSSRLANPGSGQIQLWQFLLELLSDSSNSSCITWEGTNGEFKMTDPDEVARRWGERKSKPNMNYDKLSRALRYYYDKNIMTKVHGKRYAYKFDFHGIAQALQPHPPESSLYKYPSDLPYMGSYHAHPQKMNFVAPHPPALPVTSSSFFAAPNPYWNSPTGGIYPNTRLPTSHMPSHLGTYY
As to conditions: protein: recombinant; tags: N-terminal GST; dsDNA, one strand shown. The essentials: as §1

Test [5] concerns the target ELF1 (Homo sapiens, UniProt P32519 1-619). As to conditions: protein: recombinant; tags: N-terminal GST; dsDNA, one strand shown. In a few lines: as §1
Test [6] deals with T5, EHF (Homo sapiens, UniProt Q9NZC4 1-300).
T5 sequence: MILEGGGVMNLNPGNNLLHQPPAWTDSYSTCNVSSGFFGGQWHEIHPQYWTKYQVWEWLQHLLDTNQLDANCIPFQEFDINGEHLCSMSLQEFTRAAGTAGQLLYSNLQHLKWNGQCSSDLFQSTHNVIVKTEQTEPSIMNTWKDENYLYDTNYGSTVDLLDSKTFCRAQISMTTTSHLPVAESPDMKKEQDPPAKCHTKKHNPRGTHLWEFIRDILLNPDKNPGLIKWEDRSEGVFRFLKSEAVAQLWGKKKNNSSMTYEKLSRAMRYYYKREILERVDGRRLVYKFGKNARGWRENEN
Conditions: protein: recombinant; tags: N-terminal GST; dsDNA, one strand shown. The essentials:
as §1

Test [7] has as its target SPI1 (Homo sapiens, UniProt P17947 1-270). As to conditions: protein: recombinant; tags: N-terminal GST; dsDNA, one strand shown. In a few lines: as §1
For test [8], the target named is SPIB (Homo sapiens, UniProt Q01892 1-262). As to conditions: protein: recombinant; tags: N-terminal GST; dsDNA, one strand shown. In a few lines:
as §1

Test [9] deals with T6, ELK3 (Homo sapiens, UniProt P41970 1-407).
T6 sequence: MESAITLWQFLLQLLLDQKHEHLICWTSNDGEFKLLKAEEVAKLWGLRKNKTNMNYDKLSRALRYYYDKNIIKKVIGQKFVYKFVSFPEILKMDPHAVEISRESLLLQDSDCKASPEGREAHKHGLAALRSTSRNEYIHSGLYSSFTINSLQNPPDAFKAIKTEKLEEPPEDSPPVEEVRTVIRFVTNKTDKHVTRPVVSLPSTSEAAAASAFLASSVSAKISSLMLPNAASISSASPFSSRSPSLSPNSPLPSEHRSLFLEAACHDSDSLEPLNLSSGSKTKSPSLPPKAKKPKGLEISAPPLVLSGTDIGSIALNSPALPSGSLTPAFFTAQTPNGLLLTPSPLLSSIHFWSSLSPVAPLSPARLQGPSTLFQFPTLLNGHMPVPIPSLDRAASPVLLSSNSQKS
As to conditions: protein: recombinant; tags: N-terminal GST; dsDNA, one strand shown. In a few lines: as §1

Test [10] deals with T7, FEV (Homo sapiens, UniProt Q99581 1-238).
T7 sequence: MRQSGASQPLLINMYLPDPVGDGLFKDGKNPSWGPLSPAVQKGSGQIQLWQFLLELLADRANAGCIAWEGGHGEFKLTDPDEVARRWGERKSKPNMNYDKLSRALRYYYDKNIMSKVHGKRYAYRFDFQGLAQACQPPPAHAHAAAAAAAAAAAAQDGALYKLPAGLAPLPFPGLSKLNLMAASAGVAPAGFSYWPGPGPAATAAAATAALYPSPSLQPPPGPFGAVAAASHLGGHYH
Conditions: protein: recombinant; tags: N-terminal GST; dsDNA, one strand shown. In a few lines:
as §1

Test [11] has as its target ETV5 (Homo sapiens, UniProt P41161 1-510). As to conditions: protein: recombinant; tags: N-terminal GST; dsDNA, one strand shown. In a few lines:
as §1

For test [12], the target named is HSF1 (Homo sapiens, UniProt Q00613 1-529). As to conditions: protein: recombinant; tags: N-terminal GST; chain copies: 3; dsDNA, one strand shown. The essentials: as §1
Sequence of HSF1 (Q00613 whole entry): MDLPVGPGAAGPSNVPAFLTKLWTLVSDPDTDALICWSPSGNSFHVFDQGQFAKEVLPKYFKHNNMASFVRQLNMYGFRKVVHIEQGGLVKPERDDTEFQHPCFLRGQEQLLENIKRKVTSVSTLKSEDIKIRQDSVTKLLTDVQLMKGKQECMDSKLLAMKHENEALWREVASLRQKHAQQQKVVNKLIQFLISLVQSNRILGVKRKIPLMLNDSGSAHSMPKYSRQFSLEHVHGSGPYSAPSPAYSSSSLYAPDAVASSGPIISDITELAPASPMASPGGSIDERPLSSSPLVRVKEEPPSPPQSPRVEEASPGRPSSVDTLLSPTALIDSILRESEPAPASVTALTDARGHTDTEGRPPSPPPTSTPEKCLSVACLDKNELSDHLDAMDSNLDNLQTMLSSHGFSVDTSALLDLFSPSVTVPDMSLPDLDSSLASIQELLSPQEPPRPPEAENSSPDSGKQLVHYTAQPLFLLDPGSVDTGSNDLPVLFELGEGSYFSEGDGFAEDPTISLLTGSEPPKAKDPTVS
For test [13], the target named is T8, SPIC (Homo sapiens, UniProt Q8N5J4 1-248).
T8 sequence: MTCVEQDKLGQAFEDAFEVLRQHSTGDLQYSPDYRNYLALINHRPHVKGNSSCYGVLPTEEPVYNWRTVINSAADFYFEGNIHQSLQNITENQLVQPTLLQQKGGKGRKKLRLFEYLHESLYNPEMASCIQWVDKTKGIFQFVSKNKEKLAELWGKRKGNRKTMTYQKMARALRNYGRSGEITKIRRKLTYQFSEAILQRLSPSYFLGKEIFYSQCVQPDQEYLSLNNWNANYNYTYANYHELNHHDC
Conditions: protein: recombinant; tags: N-terminal GST; dsDNA, one strand shown. The essentials: as §1

Test [14] deals with ELF4 (Homo sapiens, UniProt Q99607 1-663). Conditions: protein: recombinant; tags: N-terminal GST; dsDNA, one strand shown. The essentials: as §1
Sequence of ELF4 (Q99607 whole entry): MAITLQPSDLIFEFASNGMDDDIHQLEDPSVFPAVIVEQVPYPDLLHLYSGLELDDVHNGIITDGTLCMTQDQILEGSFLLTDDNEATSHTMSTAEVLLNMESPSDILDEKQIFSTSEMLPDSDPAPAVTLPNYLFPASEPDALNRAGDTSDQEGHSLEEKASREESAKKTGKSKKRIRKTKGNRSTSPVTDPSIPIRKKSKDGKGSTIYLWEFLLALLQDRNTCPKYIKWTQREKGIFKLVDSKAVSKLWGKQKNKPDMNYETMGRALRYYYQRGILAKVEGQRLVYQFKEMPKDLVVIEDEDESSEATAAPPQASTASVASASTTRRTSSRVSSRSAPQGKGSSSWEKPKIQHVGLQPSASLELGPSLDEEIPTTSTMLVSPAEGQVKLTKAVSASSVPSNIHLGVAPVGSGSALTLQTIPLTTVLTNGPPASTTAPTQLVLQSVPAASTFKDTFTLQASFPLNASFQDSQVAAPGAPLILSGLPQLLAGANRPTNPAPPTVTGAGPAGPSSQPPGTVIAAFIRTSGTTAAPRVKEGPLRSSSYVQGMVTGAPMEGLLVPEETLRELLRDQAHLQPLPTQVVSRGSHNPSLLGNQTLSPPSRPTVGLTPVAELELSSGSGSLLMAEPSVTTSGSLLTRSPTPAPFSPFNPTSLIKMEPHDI
Test [15] has as its target T9, ELK4 (Homo sapiens, UniProt P28324-2 1-405).
T9 sequence: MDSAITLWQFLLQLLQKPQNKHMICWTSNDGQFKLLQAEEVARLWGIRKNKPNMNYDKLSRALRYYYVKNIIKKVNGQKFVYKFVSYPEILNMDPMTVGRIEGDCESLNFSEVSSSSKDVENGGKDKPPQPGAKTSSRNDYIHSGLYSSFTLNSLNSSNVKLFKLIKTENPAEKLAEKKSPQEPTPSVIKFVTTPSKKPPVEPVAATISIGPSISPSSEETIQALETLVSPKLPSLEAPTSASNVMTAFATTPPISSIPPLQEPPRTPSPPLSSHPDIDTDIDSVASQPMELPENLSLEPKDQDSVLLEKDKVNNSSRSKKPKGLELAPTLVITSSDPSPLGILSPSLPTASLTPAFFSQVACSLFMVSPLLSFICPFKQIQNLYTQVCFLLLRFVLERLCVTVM
As to conditions: protein: recombinant; tags: N-terminal GST; dsDNA, one strand shown. The essentials:
as §1

Test [16] has as its target T10, ETV2 (Homo sapiens, UniProt O00321 1-342).
T10 sequence: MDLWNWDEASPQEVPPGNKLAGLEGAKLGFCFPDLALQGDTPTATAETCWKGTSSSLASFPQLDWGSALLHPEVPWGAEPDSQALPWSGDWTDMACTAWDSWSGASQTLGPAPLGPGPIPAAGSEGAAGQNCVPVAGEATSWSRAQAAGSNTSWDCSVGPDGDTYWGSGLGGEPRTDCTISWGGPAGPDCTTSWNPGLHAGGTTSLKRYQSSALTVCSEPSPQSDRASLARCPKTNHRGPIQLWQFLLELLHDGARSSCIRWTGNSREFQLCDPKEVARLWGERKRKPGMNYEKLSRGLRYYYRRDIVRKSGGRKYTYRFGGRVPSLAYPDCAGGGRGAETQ
As to conditions: protein: recombinant; tags: N-terminal GST; dsDNA, one strand shown. In a few lines: as §1

For test [17], the target named is T11, ELF3 (Homo sapiens, UniProt P78545 1-371).
T11 sequence: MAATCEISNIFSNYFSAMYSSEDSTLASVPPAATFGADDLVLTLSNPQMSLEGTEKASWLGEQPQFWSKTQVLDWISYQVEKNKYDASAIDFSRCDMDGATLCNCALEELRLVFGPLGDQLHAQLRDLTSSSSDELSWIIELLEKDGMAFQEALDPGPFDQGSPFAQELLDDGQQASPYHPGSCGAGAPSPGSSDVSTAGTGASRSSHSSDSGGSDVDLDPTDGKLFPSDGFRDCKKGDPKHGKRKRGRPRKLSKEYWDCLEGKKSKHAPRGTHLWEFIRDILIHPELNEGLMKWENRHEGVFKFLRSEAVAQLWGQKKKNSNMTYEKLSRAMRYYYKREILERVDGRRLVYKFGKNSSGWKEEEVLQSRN
Conditions: protein: recombinant; tags: N-terminal GST; dsDNA, one strand shown. The essentials: as §1

The target in test [18] is ETV1 (Homo sapiens, UniProt P50549 1-477). Conditions: protein: recombinant; tags: N-terminal GST; dsDNA, one strand shown. The essentials: as §1
Sequence of ETV1 (P50549 whole entry): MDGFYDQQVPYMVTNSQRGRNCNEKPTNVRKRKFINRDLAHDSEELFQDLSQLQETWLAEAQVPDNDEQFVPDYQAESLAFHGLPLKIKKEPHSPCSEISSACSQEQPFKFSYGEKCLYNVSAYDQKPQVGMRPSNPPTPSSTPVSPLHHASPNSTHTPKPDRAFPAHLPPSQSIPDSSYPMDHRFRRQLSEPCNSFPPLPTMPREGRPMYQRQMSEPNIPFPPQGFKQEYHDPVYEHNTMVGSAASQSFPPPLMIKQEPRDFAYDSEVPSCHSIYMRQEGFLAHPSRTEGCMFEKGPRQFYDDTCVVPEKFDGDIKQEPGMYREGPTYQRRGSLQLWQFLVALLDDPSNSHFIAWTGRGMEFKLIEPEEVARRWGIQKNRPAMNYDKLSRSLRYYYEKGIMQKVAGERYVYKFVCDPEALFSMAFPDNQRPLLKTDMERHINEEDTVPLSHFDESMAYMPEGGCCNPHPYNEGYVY

Sequence of SPIB (Q01892 whole entry): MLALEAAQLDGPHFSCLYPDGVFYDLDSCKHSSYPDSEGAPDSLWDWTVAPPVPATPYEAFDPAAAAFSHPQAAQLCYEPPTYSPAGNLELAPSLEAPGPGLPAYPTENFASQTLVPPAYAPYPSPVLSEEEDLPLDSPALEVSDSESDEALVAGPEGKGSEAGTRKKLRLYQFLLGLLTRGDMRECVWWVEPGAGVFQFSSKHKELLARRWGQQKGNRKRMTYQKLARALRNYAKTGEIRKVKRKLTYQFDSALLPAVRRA
Sequence of ELF1 (P32519 whole entry): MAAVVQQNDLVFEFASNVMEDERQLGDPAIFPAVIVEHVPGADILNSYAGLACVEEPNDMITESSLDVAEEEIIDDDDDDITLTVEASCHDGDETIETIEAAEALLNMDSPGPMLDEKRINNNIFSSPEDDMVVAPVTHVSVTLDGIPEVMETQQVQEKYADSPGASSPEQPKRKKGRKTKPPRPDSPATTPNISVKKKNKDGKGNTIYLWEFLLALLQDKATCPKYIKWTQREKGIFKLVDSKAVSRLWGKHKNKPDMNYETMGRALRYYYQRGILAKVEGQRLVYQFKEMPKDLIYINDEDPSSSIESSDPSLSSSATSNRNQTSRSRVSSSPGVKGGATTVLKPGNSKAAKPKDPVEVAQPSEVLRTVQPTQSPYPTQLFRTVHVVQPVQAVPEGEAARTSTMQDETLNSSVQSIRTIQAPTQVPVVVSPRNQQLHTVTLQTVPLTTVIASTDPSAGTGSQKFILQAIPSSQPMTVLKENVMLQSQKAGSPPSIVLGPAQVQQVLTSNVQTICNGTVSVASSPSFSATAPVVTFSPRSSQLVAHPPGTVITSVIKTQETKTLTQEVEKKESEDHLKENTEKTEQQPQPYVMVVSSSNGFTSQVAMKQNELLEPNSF
Sequence of ETV5 (P41161 whole entry): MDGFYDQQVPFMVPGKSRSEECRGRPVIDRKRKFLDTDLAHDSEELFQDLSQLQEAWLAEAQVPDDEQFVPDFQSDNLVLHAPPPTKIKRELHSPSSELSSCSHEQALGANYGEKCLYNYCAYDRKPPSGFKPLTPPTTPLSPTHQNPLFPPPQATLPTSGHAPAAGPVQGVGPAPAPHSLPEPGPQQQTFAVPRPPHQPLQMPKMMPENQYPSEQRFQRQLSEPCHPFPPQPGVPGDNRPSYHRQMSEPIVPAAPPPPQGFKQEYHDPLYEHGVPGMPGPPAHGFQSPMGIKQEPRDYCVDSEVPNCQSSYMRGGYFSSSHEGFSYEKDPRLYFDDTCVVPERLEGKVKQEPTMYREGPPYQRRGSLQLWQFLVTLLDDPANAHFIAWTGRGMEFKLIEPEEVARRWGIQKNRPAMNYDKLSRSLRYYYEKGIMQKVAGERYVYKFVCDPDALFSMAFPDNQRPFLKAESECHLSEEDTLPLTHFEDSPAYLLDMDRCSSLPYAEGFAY

In the case of ATGGTC, the binding signal in test [1] was 1.66 fold enrichment (6-mer frequency, TF over GST control); in [2], 1.45 fold enrichment (6-mer frequency, TF over GST control); in test [3], 1.65 fold enrichment (6-mer frequency, TF over GST control); in test [4], 1.69 fold enrichment (6-mer frequency, TF over GST control); in test [5], 1.55 fold enrichment (6-mer frequency, TF over GST control); in test [6] it was 1.47 fold enrichment (6-mer frequency, TF over GST control). Further, the binding signal was 1.64 fold enrichment (6-mer frequency, TF over GST control) in test [7]; 1.66 fold enrichment (6-mer frequency, TF over GST control) in [8]; 1.52 fold enrichment (6-mer frequency, TF over GST control) in test [9]; 1.36 fold enrichment (6-mer frequency, TF over GST control) in [10]; 1.57 fold enrichment (6-mer frequency, TF over GST control) in test [11]; 1.01 fold enrichment (6-mer frequency, TF over GST control) in test [12]. Besides, the binding signal in test [13] was 1.63 fold enrichment (6-mer frequency, TF over GST control); in [14] it was 1.59 fold enrichment (6-mer frequency, TF over GST control); in test [15], 1.38 fold enrichment (6-mer frequency, TF over GST control); in test [16], 1.47 fold enrichment (6-mer frequency, TF over GST control); in test [17] it was 1.48 fold enrichment (6-mer frequency, TF over GST control); in [18], 1.41 fold enrichment (6-mer frequency, TF over GST control).
